Screens as filed in PubChem BioAssay.
G9a block: qHTS Assay for Inhibitors of Histone Lysine Methyltransferase G9a; Potency, µM (top dose mostly 102 µM), usual class: inhibitors; 350,000 tested, 8.8% active; G9a H3K9 monomethylation, AlphaScreen, 2 h; AID 504332, 2011; Histone-lysine N-methyltransferase EHMT2 (Homo sapiens), Q96KQ7; further: nearly all actives have a fitted effect of over 75% in size
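Readings reflect AlphaScreen signal from monomethyl-H3K9 antibody detection. HMT at 20 nM; substrate b-H3K9 500 nM; cofactor SAM 20 uM; 2 h RT reaction; compounds tested as titrations in qHTS with 15 min preincubation.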
JMJD2A Tudor: qHTS Assay for Inhibitors of JMJD2A-Tudor Domain; AID 504339, 2011; AlphaScreen JMJD2A-Tudor / H3K4me3 peptide binding; Potency, µM (top dose mostly 114 µM), usual class: inhibitors; 390,000 tested, 4.4% active; Lysine-specific demethylase 4A (Homo sapiens), O75164; further: nearly all actives have a fitted effect of over 50% in size
Sfp inh: qHTS Assay for Inhibitors of Bacillus subtilis Sfp phosphopantetheinyl transferase (PPTase) | 4'-phosphopantetheinyl transferase ffp (Bacillus subtilis), Q9F4F7 | Biochemical Sfp PPTase activity, qHTS | Potency, µM, hits mostly inhibitors | 310,000 tested, 3.5% active | AID 1490, 2009;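 further: the enzyme is Sfp with the accession as filed and its product quenches rhodamine fluorescence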
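Step 1, compound plus 15 nM Sfp-PPTase, 15 min, room temperature. Step 2, add rhodamine-CoA (5 uM) and BHQ-2-YbbR (12.5 uM). Step 3, read 525/598 nm fluorescence at 0 and 30 min.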
HP1b chromo inh: HTS for Inhibitors of HP1-beta Chromodomain Interactions with Methylated Histone Tails | Chromobox protein homolog 1 (Homo sapiens), P83916 | 390,000 tested, 0.56% active | AID 540317, 2011 | Potency, µM (titrated, usually from 114 µM), usual class: inhibitors | AlphaScreen HP1-beta / biotin-H3K9me3 peptide binding; further: nearly all actives have a fitted effect of over 70% in size
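Compound inhibition of the preformed complex between 50 nM HP1-beta and 50 nM biotinylated H3K9me3 peptide was read by AlphaScreen. Buffer was PBS pH 7.4 with 0.01% Tween-20. Incubations ran 30 min at room temperature, with 10 ug/mL donor/acceptor beads.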
TDP1 block: qHTS Assay for Inhibitors of Tyrosyl-DNA Phosphodiesterase (TDP1); 350,000 tested, 0.28% active; recombinant TDP1, AlphaScreen DNA substrate cleavage; AID 485290, 2010; Tyrosyl-DNA phosphodiesterase 1 (Homo sapiens), Q9NUW8; Potency, µM (series often up to 130 µM), most hits filed as inhibitors; further: nearly all actives have a fitted effect of over 40% in size
Target sequence (Q9NUW8 whole entry, looked up): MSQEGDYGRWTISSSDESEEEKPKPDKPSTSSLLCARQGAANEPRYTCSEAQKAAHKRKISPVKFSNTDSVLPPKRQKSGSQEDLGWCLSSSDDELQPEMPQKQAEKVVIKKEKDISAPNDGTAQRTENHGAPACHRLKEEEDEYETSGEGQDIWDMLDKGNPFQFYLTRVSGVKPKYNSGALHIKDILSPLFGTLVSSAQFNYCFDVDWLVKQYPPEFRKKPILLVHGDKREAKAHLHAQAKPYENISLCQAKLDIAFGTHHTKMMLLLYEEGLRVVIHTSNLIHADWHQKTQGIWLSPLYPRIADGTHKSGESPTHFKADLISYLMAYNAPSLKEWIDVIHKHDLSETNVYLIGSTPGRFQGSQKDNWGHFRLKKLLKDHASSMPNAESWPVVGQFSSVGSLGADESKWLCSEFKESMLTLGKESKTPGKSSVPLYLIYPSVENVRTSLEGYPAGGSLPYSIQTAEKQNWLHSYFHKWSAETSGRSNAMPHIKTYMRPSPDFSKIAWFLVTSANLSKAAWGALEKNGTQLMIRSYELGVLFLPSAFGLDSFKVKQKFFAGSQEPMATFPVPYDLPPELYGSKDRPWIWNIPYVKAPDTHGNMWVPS
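Tdp1 1 nM final; 15 min RT w/ cpd; substrate 15 nM, 5 min; beads 10 ug/ml, 10 min; AlphaScreen read. Neg ctrl: no enzyme.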
BAZ2B inh: qHTS Assay for Inhibitors of BAZ2B. 360,000 tested, 4.4% active. Bromodomain adjacent to zinc finger domain protein 2B (Homo sapiens), Q9UIF8. Potency, µM (top dose mostly 114 µM), hits mostly inhibitors. AlphaScreen BAZ2B-H3K14Ac peptide displacement; further: nearly all actives have a fitted effect of over 60% in size
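AlphaScreen displacement of biotin-H3(5-23)K14Ac peptide (50 nM final) from BAZ2B (50 nM final) in PBS pH 7.4, 0.01% Tween-20; complex preformed 30 min RT, then compounds (top 110 uM) 30 min RT, beads 20 min dark.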
Of the large screens only hits and unclear results are named; the others gave an inactive call; ! = not confirmed by another sample. Compounds with a hit are over-represented: about 12% of the library has one in this group of screens. The call rests on the fitted dose curve; in most records, active means well fitted curve in the direction sought with a large enough effect; inconclusive means small, poorly fitted or top-dose-only effect, or another doubt; inactive means no such curve, though single readings can be large; an effect the other way counts as inactive or inconclusive.

CCOc1ccc(C(c2c(O)cc(C)n(CCOC)c2=O)N2CCN(c3ccc(F)cc3)CC2)cc1 (stereo unspecified)	G9a block 18µM (no result: Sfp inh)
Cc1nc2ccc(NC(=O)COc3ccccc3[N+](=O)[O-])cc2s1	none
Cc1ccc(-n2ncc(C(=O)N3CCN(C4CCCCC4)CC3)c2C2CCN(C(=O)OC(C)(C)C)CC2)cc1	none (no result: Sfp inh)
O=c1ccc2cc(O)c(O)cc2o1	G9a block inconclusive, JMJD2A Tudor inconclusive, Sfp inh 56µM!
O=C1CCN(C(=O)Nc2ccccc2Cl)N1	G9a block 10µM, JMJD2A Tudor inconclusive
CC1(c2ccc(OC(F)F)cc2)NC(=O)N(CC(=O)Nc2ccc3[nH]c(=O)[nH]c3c2)C1=O (stereo unspecified)	G9a block 56µM (no result: Sfp inh)
C/C(CCC1CC(C)OC1=O)=N/Nc1nc(-c2ccccc2)cs1 (stereo unspecified)	G9a block 8.9µM, JMJD2A Tudor inconclusive, Sfp inh 50µM, BAZ2B inh inconclusive
O=CNC1c2ccccc2CCc2ccccc21	none (no result: G9a block, Sfp inh, TDP1 block, BAZ2B inh)
O=C1CCc2cc(S(=O)(=O)Nc3ccc(Cl)c(Cl)c3)ccc2N1	none (no result: G9a block, Sfp inh, HP1b chromo inh, BAZ2B inh)
CN(C(=O)COC(=O)c1ccc([N+](=O)[O-])cc1)c1ccccc1	none
COc1cc(NC(=O)NC(C)(C(F)(F)F)C(F)(F)F)cc(OC)c1OC	G9a block 50µM
Cc1cc(/C=N/O)c(C)n1-c1ccc(Br)cc1	G9a block inconclusive, JMJD2A Tudor inconclusive, HP1b chromo inh inconclusive, BAZ2B inh 45µM
Cc1ccc(CN(Cc2cccnc2)C(=O)CN2C(=O)COc3ccccc32)o1	G9a block inconclusive, Sfp inh 28µM
O=C(/C=C/c1ccc(O)c([N+](=O)[O-])c1)c1ccc2ccccc2c1	G9a block inconclusive, JMJD2A Tudor inconclusive, BAZ2B inh inconclusive (no result: TDP1 block)
O=C(CN1CCN(C(C(=O)Nc2ccc(F)cc2)c2ccccc2)CC1)NC1CC1 (stereo unspecified)	none (no result: Sfp inh)
CC[C@@](N)(C(=O)O)c1ccc(C(=O)O)cc1	none (no result: G9a block, JMJD2A Tudor, HP1b chromo inh, BAZ2B inh)
CN(C)c1ncc2nc(-c3ccc(Cl)cc3)c(=O)n(Cc3cccs3)c2n1	none (no result: JMJD2A Tudor, HP1b chromo inh, TDP1 block, BAZ2B inh)
O=C(NCc1ccncc1)Nc1ccc2c(c1)OCO2	G9a block 44.7µM
O=C(N[C@@H](Cc1ccccc1)C(=O)N1CCN(S(=O)(=O)c2cccc(F)c2)CC1)c1ccco1	none (no result: Sfp inh)
COc1ccc(CNC(=O)COC(=O)c2nc3nc(C)cc(C)n3n2)cc1	none (no result: Sfp inh)
CN(C)c1ccc(/C=C2\CCC/C(=C\c3ccccc3)C2=O)cc1	G9a block 3.5µM, JMJD2A Tudor inconclusive, Sfp inh inconclusive, BAZ2B inh inconclusive
CN(C1CCCCC1)S(=O)(=O)c1ccc2c(c1)c(=O)c(C(=O)N1CCN(c3ccc(F)cc3)CC1)cn2C	none (no result: Sfp inh, BAZ2B inh)
CCOC(=O)c1cccc(COC(=O)c2cccc(-c3nnc(-c4ccccc4)o3)c2)c1	none
CC1=C(C)CS(=O)N(c2ccc(S(N)(=O)=O)cc2)C1 (stereo unspecified)	G9a block inconclusive, Sfp inh 25µM
COc1cc2c(cc1OC)CN(C(=O)c1ccc(N3CCCC3)c([N+](=O)[O-])c1)CC2	JMJD2A Tudor 50.1µM, HP1b chromo inh inconclusive, BAZ2B inh 44.7µM (no result: Sfp inh, TDP1 block)
O=C(COc1ccc2ccccc2c1)NN1C(=O)c2ccccc2C1=O	JMJD2A Tudor 89µM
Cc1cc(C)n(C(=O)/C=C/c2cccs2)n1	BAZ2B inh 56.2µM
